Assay results from PubChem BioAssay (NCATS).
“And” between values parts separate entries of the source, which are not always exact repeats. Equal entries are not always repeated. Inconclusive results are not listed. A structure can be active in one record and inactive in another. The source made the active and inactive calls. Unless noted, calls come from the whole dose curve.

Tests used:
[1] = target: Glucocorticoid receptor (Homo sapiens) (UniProt P04150); test: qHTS assay for small molecule agonists of glucocorticoid receptor signaling (AID 588532; active = well fitted curve in the direction sought with a large enough effect in the signal ratio, with a control signal flat; the % refers to the signal ratio;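 note: 100% = dexamethasone at 0.1 µM and 0% = DMSO only wells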); settings: HeLa MMTV-bla, beta-lactamase ratio, agonist, 18 h; activation: stronger effect = higher value, percent of dexamethasone control, DMSO zero
Glucocorticoid receptor (Homo sapiens), sequence (P04150 whole entry, looked up): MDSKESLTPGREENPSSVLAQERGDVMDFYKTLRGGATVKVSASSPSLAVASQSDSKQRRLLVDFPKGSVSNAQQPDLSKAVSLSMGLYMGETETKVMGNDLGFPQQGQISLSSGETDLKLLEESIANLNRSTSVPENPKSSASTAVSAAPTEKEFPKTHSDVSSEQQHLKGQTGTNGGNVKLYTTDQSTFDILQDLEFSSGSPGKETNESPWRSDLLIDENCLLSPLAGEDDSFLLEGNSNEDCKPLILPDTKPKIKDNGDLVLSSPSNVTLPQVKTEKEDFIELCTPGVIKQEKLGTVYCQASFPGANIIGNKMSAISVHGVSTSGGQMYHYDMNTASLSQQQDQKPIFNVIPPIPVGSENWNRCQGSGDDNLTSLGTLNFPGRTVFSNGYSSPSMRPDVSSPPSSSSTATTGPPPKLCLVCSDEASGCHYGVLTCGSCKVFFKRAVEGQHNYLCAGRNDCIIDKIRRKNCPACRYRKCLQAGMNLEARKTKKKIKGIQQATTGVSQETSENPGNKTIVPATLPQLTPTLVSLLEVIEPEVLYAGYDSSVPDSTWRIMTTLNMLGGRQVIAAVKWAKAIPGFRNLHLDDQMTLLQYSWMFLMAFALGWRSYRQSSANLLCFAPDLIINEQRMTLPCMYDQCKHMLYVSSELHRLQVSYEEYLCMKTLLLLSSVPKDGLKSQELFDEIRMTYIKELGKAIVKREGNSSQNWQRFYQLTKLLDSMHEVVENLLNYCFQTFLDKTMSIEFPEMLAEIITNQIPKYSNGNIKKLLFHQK
In short: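 HeLa GRE-bla reporter cells; 18 h compound exposure at 37 C; 2 h CCF4 loading at room temperature; fluorescence at 460 and 530 nm; EC50 by Hill equation.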

[2] = target: Vitamin D3 receptor (Homo sapiens) (UniProt P11473); test: qHTS assay for small molecule antagonists of vitamin D receptor signaling (AID 588541);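 note: receptor activated by calcitriol during compound treatment; series mostly up to about 77 µM; % is set by controls: 0 for no effect and ±100 for the full control effect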
Vitamin D3 receptor (Homo sapiens), sequence (P11473 whole entry, looked up): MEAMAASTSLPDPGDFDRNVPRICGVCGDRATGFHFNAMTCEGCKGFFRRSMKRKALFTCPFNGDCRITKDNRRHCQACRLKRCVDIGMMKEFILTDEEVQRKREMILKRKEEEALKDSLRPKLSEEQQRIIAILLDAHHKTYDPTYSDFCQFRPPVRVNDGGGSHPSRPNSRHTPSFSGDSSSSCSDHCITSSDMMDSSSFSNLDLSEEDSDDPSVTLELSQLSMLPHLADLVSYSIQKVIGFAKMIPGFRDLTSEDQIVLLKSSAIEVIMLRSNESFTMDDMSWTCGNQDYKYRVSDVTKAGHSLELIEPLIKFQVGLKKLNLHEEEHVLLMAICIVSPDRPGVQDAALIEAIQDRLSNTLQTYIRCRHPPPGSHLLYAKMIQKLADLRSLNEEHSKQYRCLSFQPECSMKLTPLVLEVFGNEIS
In short: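 VDR-UAS-bla HEK293T cells in 2% charcoal-stripped FBS were stimulated with 1-alpha,25-dihydroxyvitamin D3 (3 nM final) plus compound for 16 h at 37 C. The beta-lactamase CCF4 readout was normalized to 50 nM agonist and DMSO, and Hill fits gave IC50.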

[3] = qHTS assay for small molecule agonists of retinoid X receptor alpha signaling (AID 588544); settings: HEK293T RXRa-UAS-bla, beta-lactamase reporter, 18 h; 530 nm emission;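 for activation: 0% = DMSO basal wells and 100% = reference agonist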
[4] = target: Retinoic acid receptor RXR-alpha (Homo sapiens) (UniProt P19793); test: as above
Retinoic acid receptor RXR-alpha (Homo sapiens), sequence (P19793 whole entry, looked up): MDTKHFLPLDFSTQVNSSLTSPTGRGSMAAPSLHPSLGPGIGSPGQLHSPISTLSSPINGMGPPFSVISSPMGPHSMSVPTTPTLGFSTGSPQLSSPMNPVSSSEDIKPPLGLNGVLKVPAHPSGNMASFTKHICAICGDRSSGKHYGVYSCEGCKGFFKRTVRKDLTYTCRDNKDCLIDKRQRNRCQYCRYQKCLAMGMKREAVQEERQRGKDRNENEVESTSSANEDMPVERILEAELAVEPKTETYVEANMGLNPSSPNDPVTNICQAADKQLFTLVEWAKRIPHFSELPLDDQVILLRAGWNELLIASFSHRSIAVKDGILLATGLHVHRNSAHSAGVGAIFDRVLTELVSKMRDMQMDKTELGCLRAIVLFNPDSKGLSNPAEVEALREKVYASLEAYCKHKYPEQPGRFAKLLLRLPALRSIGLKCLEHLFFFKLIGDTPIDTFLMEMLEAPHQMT

[5] = qHTS assay for small molecule antagonists of retinoid X receptor alpha signaling (AID 588546; active = well fitted inhibition curve with a large enough effect in the signal ratio, with a control signal flat, not every such curve was filed as active; the % refers to the signal ratio;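 note: cells stimulated with 9-cis-retinoic acid as agonist; % is set by controls: 0 for no effect and ±100 for the full control effect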); settings: HEK293T RXRa-UAS-bla, beta-lactamase ratio, antagonist mode; measured here: W530 green channel, cytotoxicity proxy
In short: (§1)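 Beta-lactamase reporter inhibition, read as CCF4 fluorescence ratio (ex 405, em 460/530 nm) after 2 h at RT. HEK293T UAS-bla cells, 2500/well, were stimulated with 9-cis-RA at 500 or 100 nM final alongside test compound for 18 h at 37 C.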

[6] = target: Retinoic acid receptor RXR-alpha (Homo sapiens) (UniProt P19793); test: as above; settings: HEK293T RXRa-UAS-bla, beta-lactamase ratio, antagonist mode
In short: as §1

[7] = qHTS assay for small molecule agonists of the antioxidant response element (ARE) signaling pathway (AID 651741; active = well fitted activation curve with a large enough effect in the signal ratio; the % refers to the signal ratio; note: potency is the fitted concentration of half-maximal effect; for activation: % of control where 0% means no effect)
In short: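 HepG2 ARE-bla reporter cells, 2,000/well; 5 h settle at 37 C/5% CO2; compound pin transfer (23 nL, DMSO); 16 h at 37 C; LiveBLAzer B/G FRET substrate, 2 h RT; fluorescence intensity read.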

[8] = qHTS assay for small molecule agonists of the antioxidant response element (ARE) signaling pathway measured by Nrf2-dependant transcriptional activity (AID 720636; active = well fitted curve in the direction sought with a large enough effect in the repeat runs; an effect the other way counts as inactive or inconclusive; note: potency is the fitted concentration of half-maximal effect;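 for activation: HepG2 cells with an ARE-driven luciferase reporter; % of control where 0% means no effect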)
In short: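 Cells: ARE-luc HepG2 with Nrf2-responsive luciferase. Medium contained 1% dialyzed FBS. Compound exposure lasted 16 hr at 37 C and 5% CO2, followed by ONE-Glo luciferase detection.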

[9] = target: Vitamin D3 receptor (Homo sapiens) (UniProt P11473); test: qHTS assay for small molecule agonists of vitamin D receptor signaling (AID 588543);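 note: 0% = DMSO basal and 100% = reference agonist control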
In short: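 Reporter cells (HEK293T, VDR-UAS-bla) were seeded in medium with 2% charcoal-stripped serum and incubated 5 h, then compounds in concentration series were added for 16 h at 37 °C. Stimulation was scaled between DMSO basal and 50 nM 1α,25-dihydroxyvitamin D3.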

[10] = qHTS assay for environmental chemicals that activate the Aryl hydrocarbon Receptor (AhR) signaling pathway (AID 651777; active = well fitted curve in the direction sought with a large enough effect; an effect the other way counts as inactive or inconclusive; note: % of control where 0% means no effect; nearly all actives have a fitted effect of over 15% in size); settings: 1A2-DRE human hepatoma cells, luciferase, 24 h; activation: stronger effect = higher value
In short: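 1A2-DRE human hepatoma reporter line; 1,200 cells/well; cmpd or DMSO 24 h, 37 C/5% CO2; One-Glo 30 min RT; luciferase lum.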

[11] = target: Bile acid receptor (Homo sapiens) (UniProt Q96RI1); test: qHTS assay for small molecule agonists of farnesoid X receptor signaling (AID 588527); settings: HEK293T FXR-UAS-bla, beta-lactamase ratio, 16 h; activation: stronger effect = higher value;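 note: series mostly up to about 77 µM; 0% = vehicle basal and 100% = reference agonist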
Bile acid receptor (Homo sapiens), sequence (Q96RI1 whole entry, looked up): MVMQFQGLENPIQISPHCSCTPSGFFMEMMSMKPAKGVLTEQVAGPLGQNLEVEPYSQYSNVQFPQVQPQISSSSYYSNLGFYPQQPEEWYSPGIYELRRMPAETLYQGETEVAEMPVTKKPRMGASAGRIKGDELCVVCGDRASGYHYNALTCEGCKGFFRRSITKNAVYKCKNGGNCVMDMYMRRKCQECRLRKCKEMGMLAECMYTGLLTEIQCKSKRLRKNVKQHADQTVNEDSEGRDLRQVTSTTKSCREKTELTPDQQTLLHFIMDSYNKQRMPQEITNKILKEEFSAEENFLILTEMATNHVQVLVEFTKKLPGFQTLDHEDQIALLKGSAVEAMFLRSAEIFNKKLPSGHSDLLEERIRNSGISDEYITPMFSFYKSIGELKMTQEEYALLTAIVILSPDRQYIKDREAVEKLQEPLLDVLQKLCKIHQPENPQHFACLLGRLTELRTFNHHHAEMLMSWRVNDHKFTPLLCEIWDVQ
In short: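 Quantitative HTS used FXR-UAS-bla HEK293T cells with 16 h compound incubation at 37 C. EC50 values came from concentration-response curves normalized to chenodeoxycholic acid.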

[12] = target: Nuclear receptor ROR-gamma (Homo sapiens) (UniProt P51449); test: qHTS assay for small molecule antagonists of the retinoid-related orphan receptor gamma (ROR-gamma) signaling pathway (AID 651802; active = well fitted curve in the direction sought with a large enough effect; an effect the other way counts as inactive or inconclusive; note: potency is the fitted concentration of half-maximal effect; nearly all actives have a fitted effect of over 60% in size)
Nuclear receptor ROR-gamma (Homo sapiens), sequence (P51449 whole entry, looked up): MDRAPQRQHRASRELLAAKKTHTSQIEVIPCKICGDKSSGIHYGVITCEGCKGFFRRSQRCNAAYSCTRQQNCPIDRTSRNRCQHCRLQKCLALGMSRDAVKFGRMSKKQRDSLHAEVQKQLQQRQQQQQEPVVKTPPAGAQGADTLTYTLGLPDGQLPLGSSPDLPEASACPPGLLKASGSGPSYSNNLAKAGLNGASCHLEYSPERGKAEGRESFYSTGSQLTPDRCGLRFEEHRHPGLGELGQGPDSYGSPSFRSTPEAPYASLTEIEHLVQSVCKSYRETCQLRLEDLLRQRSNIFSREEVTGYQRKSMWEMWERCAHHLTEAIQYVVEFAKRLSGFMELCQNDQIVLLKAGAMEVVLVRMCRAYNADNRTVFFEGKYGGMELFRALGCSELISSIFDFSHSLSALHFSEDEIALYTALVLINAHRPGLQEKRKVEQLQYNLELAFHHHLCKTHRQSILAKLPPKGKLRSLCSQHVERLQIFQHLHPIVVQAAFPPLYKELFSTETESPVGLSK
In short: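 Doxycycline-induced reporter activity in engineered CHO cells (TET-inducible ROR, RORE-LUC) was measured by luminescence after 16hr compound exposure at 37C.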

[13] = target: Glucocorticoid receptor (Homo sapiens) (UniProt P04150); test: qHTS assay for small molecule antagonists of glucocorticoid receptor signaling (AID 588533; active = well fitted inhibition curve with a large enough effect in the signal ratio, with a control signal flat, not every such curve was filed as active; the % refers to the signal ratio; note: % is set by controls: 0 for no effect and ±100 for the full control effect)
In short: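 Antagonist-mode qHTS: compound titrations added to GRE-bla HeLa cells, then dexamethasone 2 nM final; 18 h, 37 C. CCF4 FRET fluorescence normalized to dexamethasone and DMSO; IC50 from Hill fit.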

[14] = target: Peroxisome proliferator-activated receptor delta (Homo sapiens) (UniProt Q03181); test: qHTS assay for small molecule agonists of peroxisome proliferator-activated receptor delta signaling (AID 588534);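 note: 0% = DMSO basal wells and 100% = positive control agonist at 10 µM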
Peroxisome proliferator-activated receptor delta (Homo sapiens), sequence (Q03181 whole entry, looked up): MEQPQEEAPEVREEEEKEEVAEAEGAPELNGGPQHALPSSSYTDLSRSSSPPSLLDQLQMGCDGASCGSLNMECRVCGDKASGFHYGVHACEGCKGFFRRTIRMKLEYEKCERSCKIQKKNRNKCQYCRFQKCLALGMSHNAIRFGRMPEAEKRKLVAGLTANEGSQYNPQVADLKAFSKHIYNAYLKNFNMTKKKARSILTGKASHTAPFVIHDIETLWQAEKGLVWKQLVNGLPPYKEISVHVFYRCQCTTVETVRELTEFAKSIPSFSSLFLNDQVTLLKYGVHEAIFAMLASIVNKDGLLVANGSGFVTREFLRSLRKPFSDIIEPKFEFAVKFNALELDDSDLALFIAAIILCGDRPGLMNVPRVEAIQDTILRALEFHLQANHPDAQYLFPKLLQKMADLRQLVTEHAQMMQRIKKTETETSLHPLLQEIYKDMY
In short: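 EC50 and efficacy values derive from Hill fits of a concentration series in a beta-lactamase reporter cell assay. Exposure is 18 hrs at 37 C, with CCF4 fluorescence as the readout.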

[15] = qHTS assay for small molecule antagonists of peroxisome proliferator-activated receptor delta signaling (AID 588535; active = well fitted inhibition curve with a large enough effect in the signal ratio, with a control signal flat, not every such curve was filed as active; the % refers to the signal ratio;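 for max response: cells co-treated with a PPAR-delta agonist as stimulator during compound exposure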); settings: HEK293T PPARd-UAS-bla, beta-lactamase FRET ratio, 18 h; 460 nm channel
In short: (§2)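 Beta-lactamase reporter read-out (405 nm excitation, 460/530 nm emission) after CCF4 loading for 2 hrs at RT. HEK293T PPAR-delta-UAS-bla cells, 2% charcoal/dextran FBS, compounds for 18 hrs at 37 C. Hill fit gave IC50 and efficacy.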

[16] = target: Peroxisome proliferator-activated receptor delta (Homo sapiens) (UniProt Q03181); test: as above
In short: as §2

[17] = target: Peroxisome proliferator-activated receptor gamma (Homo sapiens) (UniProt P37231); test: qHTS assay for small molecule antagonists of peroxisome proliferator-activated receptor gamma signaling (AID 588537; active = well fitted inhibition curve with a large enough effect in the signal ratio, with a control signal flat, not every such curve was filed as active; the % refers to the signal ratio;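 note: reporter cells co-stimulated with 50 nM rosiglitazone agonist during compound treatment; % of control where 0% means no effect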)
Peroxisome proliferator-activated receptor gamma (Homo sapiens), sequence (P37231 whole entry, looked up): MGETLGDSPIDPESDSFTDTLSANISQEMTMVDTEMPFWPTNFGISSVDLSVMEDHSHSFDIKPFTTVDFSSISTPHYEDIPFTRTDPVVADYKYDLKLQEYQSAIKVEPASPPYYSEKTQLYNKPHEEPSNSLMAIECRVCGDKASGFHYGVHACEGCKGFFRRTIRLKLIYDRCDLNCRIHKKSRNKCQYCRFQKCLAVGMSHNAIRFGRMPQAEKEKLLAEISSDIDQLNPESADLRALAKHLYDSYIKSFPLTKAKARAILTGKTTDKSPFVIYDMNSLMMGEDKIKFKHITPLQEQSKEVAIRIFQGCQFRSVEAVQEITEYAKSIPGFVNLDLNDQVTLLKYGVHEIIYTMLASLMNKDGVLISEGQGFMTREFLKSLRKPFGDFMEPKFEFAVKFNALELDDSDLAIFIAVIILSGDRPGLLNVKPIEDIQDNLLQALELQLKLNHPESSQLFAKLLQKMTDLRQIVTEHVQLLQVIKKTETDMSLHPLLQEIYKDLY
In short: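 Read-out: CCF4 fluorescence (ex 405, em 460/530 nm) after 2 h at RT. Cells were HEK293 carrying a UAS-bla reporter and treated 16 h at 37 C with compound plus rosiglitazone (50 nM final). Normalized to rosiglitazone and DMSO.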

[18] = target: Thyroid hormone receptor beta (Homo sapiens) (UniProt P10828); test: qHTS assay for small molecule agonists of thyroid hormone receptor beta signaling (AID 588545)
Thyroid hormone receptor beta (Homo sapiens), sequence (P10828 whole entry, looked up): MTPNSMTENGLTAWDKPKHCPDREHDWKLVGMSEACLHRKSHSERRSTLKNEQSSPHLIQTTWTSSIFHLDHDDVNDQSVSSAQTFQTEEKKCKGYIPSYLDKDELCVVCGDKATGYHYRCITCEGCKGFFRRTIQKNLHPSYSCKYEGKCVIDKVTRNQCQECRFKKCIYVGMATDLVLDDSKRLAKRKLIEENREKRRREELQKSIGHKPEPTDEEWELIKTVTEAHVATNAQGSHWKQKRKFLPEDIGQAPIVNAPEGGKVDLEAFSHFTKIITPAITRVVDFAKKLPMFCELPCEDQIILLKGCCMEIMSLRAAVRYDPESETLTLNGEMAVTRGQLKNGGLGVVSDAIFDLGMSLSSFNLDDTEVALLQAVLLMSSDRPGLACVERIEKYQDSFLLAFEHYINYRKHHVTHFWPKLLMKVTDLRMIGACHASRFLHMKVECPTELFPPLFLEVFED
In short: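 Agonist activity was read as beta-lactamase CCF4 fluorescence (405 ex, 460/530 em), scaled between DMSO (0%) and 10 nM T3 (100%), then Hill-fitted for EC50 and efficacy. HEK 293 TR-UAS-bla cells in 2% charcoal/dextran FBS medium were exposed 18 h at 37 C.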

[19] = qHTS assay for small molecule activators of the p53 signaling pathway (AID 651743; active = well fitted activation curve with a large enough effect in the signal ratio, not every such curve was filed as active; the % refers to the signal ratio; note: series mostly up to about 92 µM; % of control where 0% means no effect); settings: HCT-116 p53RE-bla, beta-lactamase FRET ratio, 16 h; activation: stronger effect = higher value
In short: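 Reporter: beta-lactamase driven by p53 response elements, stably integrated in HCT-116 cells. Cells seeded at 4,000/well, 5 h preincubation, compound (DMSO) 16 h at 37 C; B/G FRET substrate 2 h RT; fluorescence intensity read.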

[20] = qHTS assay for small molecule activators of the nuclear factor-kappa B (NF-kB) signaling pathway (AID 651749; active = well fitted activation curve with a large enough effect in the signal ratio; the % refers to the signal ratio; note: series mostly up to about 77 µM; % of control where 0% means no effect); settings: NF-kB-bla ME-180 cells, beta-lactamase FRET ratio, 16 h; activation: stronger effect = higher value
In short: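 NF-kB-bla ME-180 cells, 2,000/well; 23 nL compound or DMSO pinned; 16 hr, 37C/5% CO2; beta-lactamase FRET read-out.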

[21] = target: Peroxisome proliferator-activated receptor alpha (Homo sapiens) (UniProt Q07869); test: qHTS assay for small molecule agonists of the peroxisome proliferator-activated receptor alpha (PPARalpha) signaling pathway (AID 651778; active = well fitted curve in the direction sought with a large enough effect; an effect the other way counts as inactive or inconclusive; note: % of control where 0% means no effect); settings: PathHunter PPARalpha complementation, chemiluminescence, 6 h; max response: stronger effect = higher value
Peroxisome proliferator-activated receptor alpha (Homo sapiens), sequence (Q07869 whole entry, looked up, the tested form may be a part): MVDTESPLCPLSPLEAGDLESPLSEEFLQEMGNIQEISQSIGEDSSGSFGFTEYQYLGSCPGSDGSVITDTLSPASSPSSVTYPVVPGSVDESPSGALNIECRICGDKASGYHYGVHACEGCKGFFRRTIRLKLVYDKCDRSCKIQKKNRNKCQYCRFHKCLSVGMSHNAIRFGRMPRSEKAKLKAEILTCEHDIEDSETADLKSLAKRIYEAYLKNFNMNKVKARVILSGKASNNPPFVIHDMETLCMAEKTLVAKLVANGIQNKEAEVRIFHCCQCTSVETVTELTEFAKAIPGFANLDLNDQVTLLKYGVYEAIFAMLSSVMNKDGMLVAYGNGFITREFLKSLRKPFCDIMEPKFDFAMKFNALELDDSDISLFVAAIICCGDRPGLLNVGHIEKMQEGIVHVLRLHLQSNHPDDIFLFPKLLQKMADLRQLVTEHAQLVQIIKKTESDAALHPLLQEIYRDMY
In short: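 Enzyme-fragment complementation assay in which ligand-bound PPARalpha translocates and forms an active enzyme that generates chemiluminescence. Cells were plated overnight, exposed to compound for 6 hr at 37 C, and then given detection reagent for 60 min at room temperature.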

[22] = qHTS assay for small molecule agonists of the antioxidant response element (ARE) signaling pathway measured by Nrf2-dependant transcriptional activity - cell viability counter screen (AID 720653; active = well fitted curve in the direction sought with a large enough effect in the repeat runs; an effect the other way counts as inactive or inconclusive; note: % is set by controls: 0 for no effect and ±100 for the full control effect); settings: ARE-bla HepG2 viability, CellTiter-Glo ATP luminescence, 16 h; max response: stronger effect = lower value
In short: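 ARE-bla HepG2 cells treated with compounds for 16 h at 37C; this counter screen measures viability as intracellular ATP by CellTiter-Glo luminescence after 30 min at room temperature.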

[23] = qHTS assay for cell viability of HEK293 cells (AID 743288; active = well fitted curve in the direction sought with a large enough effect; an effect the other way counts as inactive or inconclusive; note: % is set by controls: 0 for no effect and ±100 for the full control effect; nearly all actives have a fitted effect of over 50% in size); settings: ATP luminescence (CellTiter-Glo), 18 h; max response: stronger effect = lower value
In short: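 Viable-cell counts were inferred from luciferase-based ATP content in HEK293 cells seeded at 2,000/well, pre-incubated ≥5 h, then dosed with DMSO-solubilised compounds for 18 h at 37 C.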

[24] = qHTS assay for cell viability of the p53RE-bla HCT-116 cell line (AID 743292; active = well fitted curve in the direction sought with a large enough effect; an effect the other way counts as inactive or inconclusive; note: % is set by controls: 0 for no effect and ±100 for the full control effect; nearly all actives have a fitted effect of over 55% in size)
In short: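 HCT-116 p53RE-bla cells seeded 4,000/well; 5 h at 37 C; compound (DMSO) added; 16 h at 37 C; CellTiter-Glo added, 30 min RT; luminescence read.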

[25] = target: Nuclear receptor subfamily 1 group I member 2 (Rattus norvegicus) (UniProt Q9R1A7); test: qHTS assay for small molecule activators of the rat pregnane X receptor (rPXR) signaling pathway (AID 651751; call rule not given here; note: 0% is about no effect); settings: rPXR reporter cells, luciferase (One-Glo), 24 h
Nuclear receptor subfamily 1 group I member 2 (Rattus norvegicus), sequence (Q9R1A7 whole entry, looked up): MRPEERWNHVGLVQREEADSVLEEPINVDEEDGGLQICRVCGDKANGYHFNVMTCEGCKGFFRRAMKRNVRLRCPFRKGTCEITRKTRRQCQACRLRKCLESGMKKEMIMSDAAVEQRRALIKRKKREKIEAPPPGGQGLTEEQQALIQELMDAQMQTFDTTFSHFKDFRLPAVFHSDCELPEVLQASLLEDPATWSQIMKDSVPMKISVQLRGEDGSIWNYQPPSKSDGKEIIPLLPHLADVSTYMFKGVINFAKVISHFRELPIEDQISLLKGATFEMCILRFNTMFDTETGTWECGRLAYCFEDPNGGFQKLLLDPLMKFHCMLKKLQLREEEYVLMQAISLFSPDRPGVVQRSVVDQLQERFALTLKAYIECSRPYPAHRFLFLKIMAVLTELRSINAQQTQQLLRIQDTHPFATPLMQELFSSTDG

[26] = qHTS assay for small molecule activators of the human pregnane X receptor (PXR) signaling pathway (AID 720659; call rule not given here; note: 0% is about no effect)

S=C([S-])NCCNC(=S)[S-].[Zn+2]
inactive: activation [1] 4.35% | Potency [2] | Potency [4] | max response [6] 15.4% and -59.9%
inactive and 68.6 µM (active): Potency [8]
active: Potency [7] 21.7 µM and 27.3 µM
2.58%: max response [3]
-2.08% and 15.4%: max response [5]

CC1(C)C(C=C(Cl)Cl)[C@H]1C(=O)OCc1cccc(Oc2ccccc2)c1 (some centres undefined)
inactive: activation [1] 0.728% | outcome [9] | Potency [4] | activation [10] 0.692%
-6.06%: max response [3]

CC(C)(C)C(=O)C1C(=O)c2ccccc2C1=O
inactive: activation [11] 1.07%
active: Potency [12] 21.1 µM

CCOP(=S)(OCC)SCSP(=S)(OCC)OCC
inactive: Potency [13] | outcome [14] | Potency [16] | Potency [17] | Potency [2] | outcome [9] | Potency [18] | max response [6] -4.31% | activation [19] -5.14% | activation [20] -2.5% | activation [10] 3.33% | max response [21] -1.9% | Potency [8] | max response [22] -0.915% | max response [23] -18.3% | Potency [24]
-10.3%: max response [5]
36.7%: max response [15]

CC1(C)[C@@H](C=C(Cl)Cl)[C@@H]1C(=O)OCc1cccc(Oc2ccccc2)c1
inactive: activation [1] 0.397% | outcome [14] | outcome [9] | Potency [18]

[CH3][Sn]([Cl])([Cl])[Cl]
-11.9%: max response [3]
-4.62%: max response [15]
-11%: max response [5]
inactive: activation [1] -3.55% | Potency [13] | outcome [14] | Potency [17] | Potency [2] | outcome [9] | Potency [4] | activation [19] -2.75% | max response [21] 0.635% | Potency [8] | max response [22] -16% | max response [23] -18.6% | Potency [24] | max response [25] -7.26% | outcome [26]

CCCSC(=O)N(CCC)CCC
-0.108%: max response [3]
inactive: activation [1] -2.67% | Potency [13] | outcome [14] | Potency [16] | Potency [2] | outcome [9] | Potency [4] | Potency [18] | Potency [7] | activation [19] 5.3% | activation [10] 1.67% | max response [21] -0.593% | Potency [8] | max response [22] -2.88% | max response [23] -7.74% | max response [25] 1.18% | outcome [26]
26.4%: max response [15]
